Several values for one entry are separate records, joined by “and”; a condition that tells them apart may be missing. Equal entries are not always repeated. Hit rate of the full screen: of about 5,500 compounds, about 2,000 (36%) were called active. Not shown: some 18% with an inconclusive outcome. Rule as the data show it: active = normalized growth mostly below about 0.91 (no sharp cut-off); inconclusive = no clear call, values can overlap the other calls; inactive = mostly above about 0.92. Some of the results follow.
Test: chemical genetic growth profiling, strain panel (AID 1159580);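 also: tested at 20 µM; growth read once vehicle control cultures reached saturation at 30 °C; 1 = growth at the plate median or of vehicle wells; lower values mean less growth of the strain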
Conditions: S. cerevisiae deletion strains, growth OD

Measured: normalized growth

CC1(C)C=Cc2cc3ccc(=O)oc3cc2O1
0.984 (inactive) and 0.846 (active): locus YHR030C, strain SLT2, stronger effect = lower value
inactive: locus YAL013W, strain DEP1, stronger effect = lower value 0.986 | locus YAL021C, strain ccr4, stronger effect = lower value 0.987 | locus YAL026C, strain drs2, stronger effect = lower value 0.963 | locus YAL030W, strain snc1, stronger effect = lower value 0.934 | locus YBL061C, strain skt5, stronger effect = lower value 0.972 | locus YBR021W, strain FUR4, stronger effect = lower value 0.95 | locus YBR171W, strain sec66, stronger effect = lower value 0.945 | locus YBR229C, strain ROT2, stronger effect = lower value 0.995 | locus YBR231C, strain swc5, stronger effect = lower value 0.958 | locus YBR279W, strain paf1, stronger effect = lower value 0.973 | locus YCL029C, strain bik1, stronger effect = lower value 0.967 | locus YCR088W, strain abp1, stronger effect = lower value 0.927 | locus YDL005C, strain med2, stronger effect = lower value 0.96 | locus YDL035C, strain GPR1, stronger effect = lower value 0.984 | locus YDL040C, strain nat1, stronger effect = lower value 0.962 | locus YDL074C, strain BRE1, stronger effect = lower value 0.919 | locus YDL101C, strain DUN1, stronger effect = lower value 0.987 | locus YDL134C, strain PPH21, stronger effect = lower value 0.947 | locus YDL185W, strain tfp1, stronger effect = lower value 0.975 | locus YDL192W, strain arf1, stronger effect = lower value 0.958 | locus YDR069C, strain doa4, stronger effect = lower value 0.958 | locus YDR101C, strain arx1, stronger effect = lower value 0.93 | locus YDR137W, strain rgp1, stronger effect = lower value 0.849 | locus YDR159W, strain sac3, stronger effect = lower value 0.959 | locus YDR162C, strain NBP2, stronger effect = lower value 0.976 | locus YDR195W, strain ref2 1.07 | locus YDR297W, strain sur2, stronger effect = lower value 0.965 | locus YDR318W, strain mcm21, stronger effect = lower value 0.935 | locus YDR334W, strain swr1, stronger effect = lower value 0.943 | locus YDR335W, strain msn5, stronger effect = lower value 0.919 | locus YDR388W, stronger effect = lower value 0.971 | locus YEL003W, strain gim4, stronger effect = lower value 0.951 | locus YEL037C, strain rad23, stronger effect = lower value 0.95 | locus YEL061C, strain CIN8 (second series), stronger effect = lower value 0.931 | locus YEL061C, strain CIN8, stronger effect = lower value 0.993 | locus YER016W, strain bim1, stronger effect = lower value 0.965 | locus YER110C, stronger effect = lower value 0.96 | locus YER111C, strain swi4, stronger effect = lower value 0.958 | locus YER155C, strain BEM2, stronger effect = lower value 0.973 | locus YER167W, strain BCK2, stronger effect = lower value 0.952 | locus YFR010W, strain ubp6, stronger effect = lower value 0.951 | locus YGL078C, strain dbp3, stronger effect = lower value 0.968 | locus YGL167C, strain pmr1, stronger effect = lower value 0.953 | locus YGL173C, strain kem1, stronger effect = lower value 0.949 | locus YGL227W, strain vid30, stronger effect = lower value 0.934 | locus YGL248W, strain PDE1, stronger effect = lower value 0.941 | locus YGL253W, strain hxk2, stronger effect = lower value 0.971 | locus YGR078C, strain PAC10, stronger effect = lower value 0.944 | locus YGR135W, strain pre9, stronger effect = lower value 0.907 | locus YGR252W, strain gcn5, stronger effect = lower value 0.818 | locus YHR013C, strain ard1, stronger effect = lower value 0.865 | locus YHR027C, strain rpn1, stronger effect = lower value 0.953 | locus YHR079C, strain IRE1 (second series), stronger effect = lower value 0.962 | locus YHR094C, strain hxt1, stronger effect = lower value 0.964 | locus YHR129C, strain ARP1, stronger effect = lower value 0.978 | locus YHR200W, strain rpn10, stronger effect = lower value 0.954 | locus YIL066C, strain RNR3, stronger effect = lower value 0.993 | locus YIL073C, strain SPO22, stronger effect = lower value 0.908 | locus YIL125W, strain kgd1, stronger effect = lower value 0.935 | locus YIR030C, strain dcg1, stronger effect = lower value 0.962 | locus YJL092W, strain hpr5, stronger effect = lower value 0.921 | locus YJL095W, strain BCK1 (second series), stronger effect = lower value 0.96 | locus YJL115W, strain asf1, stronger effect = lower value 0.921 | locus YJL134W, strain LCB3, stronger effect = lower value 0.991 | locus YJL154C, strain vps35, stronger effect = lower value 0.933 | locus YJL168C, strain set2, stronger effect = lower value 0.976 | locus YJL187C, strain SWE1 (second series), stronger effect = lower value 0.959 | locus YJL187C, strain SWE1, stronger effect = lower value 0.968 | locus YJR043C, strain POL32, stronger effect = lower value 0.972
0.901 (inactive) and 0.867 (active): locus YJL095W, strain BCK1, stronger effect = lower value
active: locus YBR009C, strain hhf1, stronger effect = lower value 0.875 | locus YBR023C, strain chs3, stronger effect = lower value 0.912 | locus YCL011C, strain gbp2, stronger effect = lower value 0.865 | locus YCL016C, strain dcc1, stronger effect = lower value 0.891 | locus YCL069W, strain vba3, stronger effect = lower value 0.915 | locus YDR001C, strain nth1, stronger effect = lower value 0.906 | locus YDR392W, strain spt3, stronger effect = lower value 0.58 | locus YDR502C, strain sam2, stronger effect = lower value 0.914 | locus YER015W, strain faa2, stronger effect = lower value 0.919 | locus YER155C, strain BEM2 (second series), stronger effect = lower value 0.565 | locus YGL086W, strain mad1, stronger effect = lower value 0.916 | locus YGL240W, strain doc1, stronger effect = lower value 0.863 | locus YHR079C, strain IRE1, stronger effect = lower value 0.818 | locus YHR142W, strain chs7, stronger effect = lower value 0.834 | locus YJL129C, strain trk1, stronger effect = lower value 0.778 | locus YJL164C, strain tpk1, stronger effect = lower value 0.9 | locus YJL166W, strain qcr8, stronger effect = lower value 0.896

— PubChem BioAssay AID1159580 (chemical genetic matrix, 2015)
